TRPV1 agonist: activates the human vanilloid receptor TRPV1 | 320,000 compounds, 0.19% hits | activation, % at 8.33 µM | TRPV1-expressing cells, Fluo-8 calcium influx, agonist mode | Q8NER1 | AID 540275; in the data active means activation above about 80%; inconclusive means between about 30% and that limit; further: 0% is about no effect
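Fluo-8 calcium influx in TRPV1-expressing cells, kinetic read (ex 480/em 520 nm). Compound added and read 3 min for agonist activity, followed by capsaicin at EC20 final and 2 min further read for enhancement.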
TRPML1 blocker: blocks the human TRPML1 channel; Q9GZU1; TRPML1-inducible cells, Ca2+ dye fluorescence, FDSS; stronger effect = lower value; inhibition of EC80 agonist-evoked calcium signal; activity change, negative = inhibition, % (concentration not given with the values); 390,000 compounds, 0.02% hits; AID 624415; in the data active means activity change below about -50%; inconclusive means between about -30% and that limit;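 further: stimulus is agonist 54-4 at its EC80 concentration; on the % scale 0 is the no-effect control and ±100 the full control effect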
Target sequence (Q9GZU1 whole entry, looked up): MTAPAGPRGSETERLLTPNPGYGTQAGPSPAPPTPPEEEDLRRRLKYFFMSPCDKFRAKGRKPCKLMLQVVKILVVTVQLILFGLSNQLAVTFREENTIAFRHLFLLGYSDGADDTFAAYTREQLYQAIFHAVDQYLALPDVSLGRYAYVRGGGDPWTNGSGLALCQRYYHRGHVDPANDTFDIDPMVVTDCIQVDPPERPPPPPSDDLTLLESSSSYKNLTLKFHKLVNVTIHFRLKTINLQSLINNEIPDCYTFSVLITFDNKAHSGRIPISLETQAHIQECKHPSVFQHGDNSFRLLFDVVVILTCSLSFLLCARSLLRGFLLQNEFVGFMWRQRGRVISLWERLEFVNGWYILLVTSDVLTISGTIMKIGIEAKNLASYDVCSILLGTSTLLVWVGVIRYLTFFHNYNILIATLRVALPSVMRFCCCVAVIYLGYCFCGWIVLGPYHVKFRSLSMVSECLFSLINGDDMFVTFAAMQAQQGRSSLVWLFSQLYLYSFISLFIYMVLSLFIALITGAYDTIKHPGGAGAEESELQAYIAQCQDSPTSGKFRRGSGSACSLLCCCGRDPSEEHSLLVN
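Calcium fluorescence in TRPML1-DL cells induced overnight with Tet: a 110 s read after compound pin addition, then a 110 s antagonist read after challenge with 54-4 at 4 uM final (EC80).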
TRPML1 ag: activates the human TRPML1 channel | TRPML1-expressing cells, Ca2+ dye fluorescence, FDSS | Q9GZU1 | AID 624414 | activation, % (no concentration beside the values) | 410,000 compounds, 0.12% hits; in the data active means activation above about 50%; inconclusive means mostly about 30% to 49%; further: 0% is about no effect
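Kinetic FDSS Ca2+ read in Tet-induced TRPML1-DL cells (ABD Ca8 dye plus quencher, 45-90 min RT loading): baseline, then compound, then 110 s agonist window; EC80 agonist 54-4 at 4uM final added afterwards for a 110 s antagonist window.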
TRPV1 PAM: potentiators of human vanilloid receptor 1 (TRPV1) | Q8NER1 | TRPV1-expressing cells, Fluo-8 calcium influx, capsaicin EC20 potentiation | potentiation, % at 8.33 µM | 320,000 compounds, 0.02% hits | AID 540277; in the data active means potentiation above about 80%; inconclusive means between about 30% and that limit; further: 0% is about no effect
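Cells expressing TRPV1 were dye-loaded with Fluo-8 and read kinetically: 10 s baseline, 3 min after compound (agonist portion), then 2 min after EC20 capsaicin (allosteric enhancer portion). Calcium-bound dye fluorescence at 480/520 nm.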
* hit, by the source's call; ? = inconclusive; / = no result shown. Hits are enriched below; roughly 0.31% of the tested compounds scored in any of these assays.

SMILES | TRPV1 agonist | TRPML1 blocker | TRPML1 ag | TRPV1 PAM
Cc1cc(/C=C2/C(=O)N(C)C(=S)N2C)ccc1N1CCCC1 | 20 | -7 | ? | 16
CCc1ccc(Nc2nnc(SC3CCOC3=O)s2)cc1 (centres undefined) | 82* | 15 | 0 | 2
CCn1cc(C(=O)NCCc2ccccc2)c(=O)c2cc(S(=O)(=O)N3CCCC3)ccc21 | 96* | 19 | 1 | 0
CNC(=O)c1csc(-c2ccc(Cl)cc2)n1 | 84* | -5 | 2 | -21
CCN(CCCNC(=O)Cn1ncc2c3ccccc3n(C)c2c1=O)c1cccc(C)c1 | / | -7 | 4 | /
CC(=O)Nc1ccc(/C=N/N2C(=O)NC(C)(c3ccc(OC(F)F)cc3)C2=O)cc1 (centres undefined) | 21 | -3 | 50* | -3
Cc1cccc(C(C)n2nnc3ccccc32)c1O (centres undefined) | 12 | -6 | 0 | 86*
CCN1CCN(C(=O)c2cnn(-c3cccc(Cl)c3)c2C2CCN(C(=O)OC(C)(C)C)CC2)CC1 | / | 4 | 1 | /
CCCCCCCCN1[C@@H](CC(C)=O)c2ccc(/C=C/C(C)=O)cc2S1(=O)=O | / | / | 0 | /
FC(F)(F)c1nc(N2CCCC2)ncc1-c1nnnn1-c1ccccc1 | -1 | -10 | 52* | -8
Cc1ccc(-n2nc(C)c3c(C)c(CCC(=O)NCc4ccccc4Cl)c(C)nc32)cc1 | / | 11 | 0 | /
O=C(N/N=C/c1ccc2c(c1)OCO2)c1ccc2c(c1)OCO2 | ? | 33 | -1 | 1
CCc1cnc2c(c1SC(C(C)=O)C(=O)N(C)C)c(=O)n(C)c(=O)n2C (centres undefined) | / | 30 | -1 | /
COc1ccc2nc(N3CCCCC3)c(C#N)cc2c1 | -1 | -12 | 62* | 7
O=S(=O)(NCCNCC=Cc1ccc(Br)cc1)c1cccc2cnccc12 | / | / | 2 | /
O=C(N/N=C/C=C\c1ccccc1)c1cnccn1 | 19 | 12 | 0 | -20
CC(C)CC(c1nnnn1C(C)C)N1CCN(c2cccc(Cl)c2)CC1 (centres undefined) | 1 | -18 | 84* | 13
O=C(Nc1ccc(Cl)cc1)c1csc(-c2ccccc2)n1 | 81* | 49 | 3 | -25
O=C(N/N=C/c1cccnc1)c1ccc2c(c1)OCO2 | 90* | 15 | 0 | -36
CN1CCc2c(sc(NC(=O)CSc3ccccc3)c2-c2nc3ccccc3s2)C1 | ? | -12 | 59* | 10
CC(=O)Nc1ccc(Nc2nc(C)nc3c2oc2ccccc23)cc1 | 2 | 25 | 3 | ?
CCOc1ccc(NC(=S)NC(=O)Cc2ccccc2)cc1 | 87* | -8 | 0 | 11
CN1CCN(S(=O)(=O)c2ccc(N(C)Cc3ccc(OC(F)F)cc3)c([N+](=O)[O-])c2)CC1 | 7 | -9 | 53* | 2
O=C(CCC(=O)N1CCCC(Nc2ccccc2)C1)c1ccc(F)cc1 (centres undefined) | 86* | 2 | -1 | -5
Cc1ccc(C(=O)NCC(c2cccs2)S(=O)(=O)c2ccccc2)cc1C (centres undefined) | / | 2 | 1 | /
SMILES | TRPV1 agonist | TRPML1 blocker | TRPML1 ag | TRPV1 PAM
CCOC(=O)[C@H]1[C@H]2COc3ccccc3[C@@H]2N2C(=O)c3ccc(C)cc3NC(=O)[C@@]12C | 93* | -7 | 0 | -4
Nn1c(Cc2ccccc2)nc2ccccc2c1=O | / | 6 | 0 | /
COc1ccc(NC(=O)C2(C)Cc3c(-c4cccc(C(F)(F)F)c4)ccnc3O2)cc1OC (centres undefined) | / | / | 0 | /
CCOc1ccc(CNC(=O)CCSCc2ccccc2F)cc1OC | 104* | 3 | 0 | -9
C1=C(CCNc2ncnc3c2[nH]c2ccccc23)CCCC1 | 80* | 2 | 0 | -29
O=C(Nc1nc2ccccc2[nH]1)c1cccc(S(=O)(=O)N2CCOCC2)c1 | 80* | 16 | 0 | -26
CC(C)(C)n1ncc2c(=O)n(Cc3cccc(F)c3)cnc21 | / | 6 | 0 | /
CC(C)c1ccc(NC(=O)c2cccc(Br)c2)cc1 | 93* | -14 | -1 | 6
N#Cc1cc(C(=O)c2cc(F)ccc2O)cn(-c2nccs2)c1=O | ? | -14 | 124* | -17
CC(=O)c1ccc(N2CCN(C(=O)Nc3ccc(C(C)C)cc3)CC2)cc1 | 100* | -7 | 0 | 9
CCOc1ccc(OCC)c(NC(=O)c2ccc(-c3ccccc3)s2)c1 | / | 0 | 1 | /
CCCCc1nn2c(=O)cc(COC(=O)c3cccc(NC(=O)CCc4ccccc4)c3)nc2s1 | / | -14 | -1 | /
COc1ccc(Nc2ncnc3c2oc2ccccc23)cc1 | 93* | 10 | 0 | -15
COc1ccc2c(c1)CCc1c(C(=O)N3CCCc4ccccc43)noc1-2 | 5 | -2 | 5 | 1
Nc1ccc2nc3c(=O)n(CCc4ccccc4)c(=O)[nH]c3nc2c1 | 107* | -28 | 75* | -15
Cn1cnc(S(=O)(=O)N2CCCC(C(=O)NCc3ccccc3Cl)C2)c1 (centres undefined) | / | 17 | 2 | /
Cc1ccc(CNC(=O)CCc2c(C)nc3c(c(C)nn3-c3ccc(C)cc3)c2C)cc1 | ? | 1 | 0 | 2
COc1ccc2c(c1)CCc1c(C(=O)N3CCOCC3)noc1-2 | 81* | 10 | -1 | -15
CCOc1ccc(S(=O)(=O)N2CN(c3cccc(C(C)=O)c3)c3nc4ccccc4nc32)cc1 | / | -21 | 64* | /
CCOC(=O)N1CCN(C(=O)c2c(C)nn(-c3cccc(C)c3)c2-n2cccc2)CC1 | / | -16 | 0 | /
N=C1/C(=C\c2coc3ccccc3c2=O)C(=O)N=C2SC=CN12 | ? | -7 | 72* | 0
COc1ccc(C(=O)Nc2cc3c4c(c2)CC(=O)N4CCC3)c(OC)c1 | 7 | 1 | 0 | -5
COc1cc(/C=N/NC(=O)CCc2ccccc2)ccc1O | -1 | -28 | 0 | 0
O=C(C[C@H]1C(=O)N(Cc2ccccc2)C[C@@H]1Cc1ccccc1)Nc1ccccc1 | ? | 4 | 0 | 6
CCCCSCCCNC(=O)Nc1cccc(OC)c1 | 83* | -3 | 1 | -8
CCCCCCCCCC[n+]1ccc(/C=C/c2c[nH]c3ccccc23)cc1 | / | / | 68* | /
COc1ccc(-c2nc3scc(CCNS(=O)(=O)c4ccc(C)cc4)n3n2)cc1 | / | -11 | 2 | /
CSC1=NSC2=NC(=O)/C(=C/c3coc4ccccc4c3=O)C(=N)N12 | ? | -10 | 77* | 1
CN(C)c1cccc(CNC(=O)c2csc([C@@H]3C[C@H](O)[C@@H](CO)O3)n2)c1 | / | / | 0 | /

Screening data from PubChem.
